# The list is not random: actives were taken first. Their share in the collection is about 11%.
# 3T3 cytotox: Cytotoxic Profiling in NIH 3T3 Cell Line of Diverse Libraries Using Quantitative High-Throughput Screening; NIH 3T3 viability, CellTiter-Glo ATP luminescence, 48-72 h; Potency, µM (top dose mostly 96.7 µM), for inactives: at the highest dose activity change, negative = cytotoxicity, hits mostly inhibitors; 94,000 compounds, 4.3% hits; also: nearly all actives have a fitted effect of over 55% in size
#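 Mouse fibroblast NIH 3T3 cells, 400 per well, received compound via pintool and were incubated for 48 or 72 hr prior to CellTiter-Glo ATP luminescence measurement.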
# Luciferase inh: Firefly luciferase inhibition profiling of diverse chemical library using quantitative high-throughput screening; Luciferin 4-monooxygenase (Photinus pyralis), P08659; purified P. pyralis luciferase, luminescence, biochemical; Potency, µM (doses to about 115 µM), most hits filed as inhibitors; 76,000 compounds, 2.5% hits; AID 1347043, 2019; also: nearly all actives have a fitted effect of over 65% in size
# Target sequence (P08659 whole entry, looked up): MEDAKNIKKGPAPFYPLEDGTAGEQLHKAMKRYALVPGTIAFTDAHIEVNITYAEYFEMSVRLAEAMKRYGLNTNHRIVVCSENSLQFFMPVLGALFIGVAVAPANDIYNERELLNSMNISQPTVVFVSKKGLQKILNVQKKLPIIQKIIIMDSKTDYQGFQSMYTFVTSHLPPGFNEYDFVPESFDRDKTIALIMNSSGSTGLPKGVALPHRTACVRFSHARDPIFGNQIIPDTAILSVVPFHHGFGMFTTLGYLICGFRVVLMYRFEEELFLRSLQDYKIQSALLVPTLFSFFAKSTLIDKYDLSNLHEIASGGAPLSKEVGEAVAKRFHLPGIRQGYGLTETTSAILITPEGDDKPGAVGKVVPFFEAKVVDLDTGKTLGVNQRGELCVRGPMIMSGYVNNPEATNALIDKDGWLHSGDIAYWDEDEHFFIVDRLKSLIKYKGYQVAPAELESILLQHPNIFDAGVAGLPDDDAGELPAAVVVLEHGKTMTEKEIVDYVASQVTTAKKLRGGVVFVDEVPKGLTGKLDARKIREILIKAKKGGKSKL
#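 Purified P. pyralis luciferase (10nM final) in 50mM Tris acetate pH 7.5, 10mM Mg acetate, 0.01% Tween-20, 0.05% BSA with 10uM D-luciferin and 10uM ATP. Compounds titrated qHTS. Luminescence imaged on CCD.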
# hNpr1 antagonist: Natriuretic polypeptide receptor (hNpr1) antagonism - Primary qHTS; Atrial natriuretic peptide receptor 1 (Homo sapiens), P16066; HEK293 hNpr1 GloSensor cGMP, ANP-stimulated luminescence; Potency, µM (series often up to 46.3 µM), for the others: top-dose activity change, negative = inhibition, actives largely listed as inhibitors; 76,000 compounds, 1.6% hits; calls by dose curve; also: nearly all actives have a fitted effect of over 60% in size
#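 Compound pre-incubated 30 min at room temperature on GloSensor-loaded HEK293 cells stably carrying hNpr1 and the pGS-40F cGMP biosensor. Stimulation uses hNppA at 0.1 nM final; luminescence is taken at baseline and 20 min post-agonist.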
# HEK293 tox: Cytotoxic Profiling in HEK 293 Cell Line of Diverse Libraries Using Quantitative High-Throughput Screening. 94,000 compounds, 6.6% hits. HEK 293 viability, ATP luminescence (CellTiter-Glo), 48-72 h. Potency, µM (highest dose often 115 µM), without a hit: at the top dose activity change, negative = cytotoxicity, hits mostly inhibitors; also: nearly all actives have a fitted effect of over 60% in size
#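 HEK 293 cells seeded at 250 cells/well were exposed to compound for 48 or 72 hr at 37 degree Celsius. Viability taken as ATP content by CellTiter-Glo luminescence.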
# Starred values were filed as active, the others as inactive; i = inactive; ? = inconclusive; . = not tested or not shown; [ ] = another dose, or the depositor's remark. Unless noted, calls follow the shape of the dose curve; as a rule, active = well fitted curve in the direction sought with a large enough effect; inconclusive = small, poorly fitted or top-dose-only effect, or another doubt; inactive = no such curve, though single readings can be large; an effect the other way counts as inactive or inconclusive. % is scaled to controls: 0 for no effect and ±100 for the full control effect; potency is read from the fitted curve at half-maximal effect.
SMILES,3T3 cytotox,Luciferase inh,hNpr1 antagonist,HEK293 tox
O=C(c1ccccc1F)N1CCC2(CC1)Cc1ccccc1NC2=O,?,i,0%,50µM*
COC(=O)NC1CCCN(Cc2cccc(-c3ccc(C)c(Cl)c3)c2)C1 (stereo unspecified),?,.,.,45µM*
O=C(c1nnc(CNCc2cnccn2)n1-c1ccccc1)N1CCC[C@@H]1C(c1ccccc1)c1ccccc1,?,i,-15%,?
CN(C)Cc1ccc(-c2cc(-c3ccncc3)c3cncn3c2)cc1,?,?,-2%[70.6 µM],89µM*
CC(C)(C)c1cccc(CN2CCC3(CCNCC3)C2)c1O,22µM*,i,5%,22µM*
COc1ccc(-c2ccc3c(c2)C(=O)N2CC[C@H](NC(=O)CSC)[C@H]2C(=O)N3)c(OC)c1,?,?,-1%,-28%
COCCn1c(=O)c(C(=O)NC2CC2)nc2cccnc21,-23%[138 µM],.,.,-4%[172 µM]
O=C(CCCc1ccccc1)NCC1CCCCC(=O)N1 (stereo unspecified),i,.,.,i
Cn1ncc2c(C(=O)NC3CC3)cc(-c3cc(Cl)cc(Cl)c3)nc21,i,.,.,i
Cc1cc(=O)n(CC(=O)Nc2cccc(C(C)C)c2)c(N2CCc3ccccc3C2)n1,?,i,?,?
COc1ccc(Nc2ccnc(N3CCC(NC(=O)C4CC4)CC3)n2)cc1,-20%,.,.,?
CCCNCc1ccc(-c2ccccc2)o1,i,i,-1%,-6%
Cc1c(-c2ccc(F)cc2)[nH]c2ccc(CNC(=O)[C@@H]3CCCO3)cc12,?,35µM*,-17%,50µM*
CNC(=O)c1cn2cc(-c3ccc(C(F)(F)F)cc3)sc2n1,-9%[138 µM],.,.,-8%[172 µM]
O=C(O)CCC(=O)N1CCC2(CC1)Cc1ccccc1N(C(=O)C1CCCC1)C2,?,.,.,-17%
O=C(Cc1ccccc1Cl)N1CCCN(c2cc(-c3ccccc3)[nH]n2)CC1,?,i,-9%,?
COC[C@@H]1CN(C(=O)c2nccc3ccccc23)C[C@H]1c1ccncc1,-7%,i,-10%,i
Cc1ccc(-c2nnc3ccc(N(C)CCN(C)C)nn23)nc1,?,i,1%[70.6 µM],-1%[172 µM]
Cc1nn2c(c1-c1ccccc1-c1ccccc1)N(C(=O)C1CCOCC1)CCC2,?,i,3%[70.6 µM],-10%[172 µM]
COCC1CN(C2CCC2)CC12CCN(C(=O)CCCc1ccccc1)CC2 (stereo unspecified),?,.,.,32µM*
COc1cccc(-c2cccc(CN3CCCC3C(=O)NCc3ccc(Cl)cc3)c2)c1 (stereo unspecified),40µM*,.,.,40µM*
CC1(Cc2ccc3c(c2)OCO3)CCCN(C(=O)CCCn2ccnc2)C1 (stereo unspecified),?,i,-13%,40µM*
COc1ccccc1-c1ccc2ncn(Cc3ccccc3)c(=O)c2n1,7.9µM*,i,3%[70.6 µM],?
O=C(NCc1ccc(OC(F)(F)F)cc1)N1CCCC(Cn2cnc3cccnc32)C1 (stereo unspecified),?,i,-6%,?
O=C(NC1CCCC1)c1ccc(-c2ccc(N3CCSCC3)nc2)cc1,-3%,i,3%,?
SMILES,3T3 cytotox,Luciferase inh,hNpr1 antagonist,HEK293 tox
O=C(c1cc2ccccc2[nH]1)N1CCN(C(=O)c2nnn3c2COC(c2ccc(Cl)cc2)C3)CC1 (stereo unspecified),-21%,i,-24%,?
COc1ccc(NC(=O)CN2C(=O)NC(c3ccc(Cl)cc3)C3=C2COC3=O)c(OC)c1 (stereo unspecified),-28%,i,-1%,?
Cc1ccc(C(=O)N2CCCCCCNC(=O)[C@@H]3C[C@@H](c4nc(Cc5ccccc5)no4)C[C@@H]32)s1,?,i,0%,79µM*
COCCNc1c(-c2noc(C)c2C(=O)Nc2ccc(OC)cc2)cnn1C,?,i,2%[70.6 µM],?
COc1ccccc1-c1cnc(NC(=O)c2cccnc2)c2c1CCO2,?,i,5%[70.6 µM],-58%[172 µM]
CCc1[nH]c2c(CNC(=O)c3c(C)cc(C)n(C)c3=O)cc(F)cc2c1C,-7%,i,-1%,-1%
CCN1C(=O)CN(C(=O)C2CCCCC2)CC12CCOCC2,-27%,.,.,-5%
CN(Cc1cc(C[C@@H]2C[C@H](NCc3ncc[nH]3)C2(C)C)no1)c1ccccc1,100µM*,?,-3%[70.6 µM],63µM*
COc1cccc(Nc2ncc3c(n2)C(C)(C(=O)N2CC[S+](=O)([O-])CC2)CC3)c1 (stereo unspecified),100µM*,i,3%[70.6 µM],2%[172 µM]
OC(c1cccc(C(F)(F)F)c1)c1nc(Nc2cccnc2)n[nH]1 (stereo unspecified),-23%[138 µM],i,-23%[70.6 µM],?
Cc1ccccc1N1Cc2c(NCCCc3ccccc3)ncnc2N(C)CC1=O,45µM*,i,-2%,?
CCc1ccc(CNC(=O)c2ccc3c(c2)N(CC)C2CCCCN2C3=O)cc1 (stereo unspecified),?,i,0%,?
CC1(C)[C@H]2CC[C@@H](CNC(=O)N3CCCC3)[C@@H]1C2,?,i,-7%[70.6 µM],63µM*
COCCCNC(=O)N1CCCC(COc2ccccc2C(=O)N2CCCCC2)C1 (stereo unspecified),4%,i,3%,i
CCOC(=O)[C@@H]1[C@@H](OC)C(=O)N(C)C12CCN([S+](=O)([O-])c1ccc(C(C)=O)cc1)CC2,?,.,.,3%
Cc1cc(C)cc(OCC(=O)c2ccc3c(c2)N(CC(=O)N(C)Cc2ccccc2)C(=O)CO3)c1,?,i,-3%,32µM*
COc1ccccc1C(=O)N1CCCN(c2cc(-c3ccc(F)cc3)[nH]n2)CC1,?,i,-12%,?
Cc1csc(NC(=O)c2nc3c(o2)CCN(Cc2ccccc2)CC3)n1,?,?,-30%[70.6 µM],56µM*
CN(C)Cc1cc(C[C@@H]2C[C@H](NC(=O)C3CCC3)C2(C)C)no1,-25%[174 µM],i,-2%[70.6 µM],?
C=CCCC(=O)N1CCC(=O)N(CCC#N)C[C@H]2COc3cc(OC)ccc3[C@H]21,?,.,.,-5%
Cc1ccc(NC(=O)c2ccc3c(c2)N(C)C2CCCCCN2C3=O)cc1C (stereo unspecified),?,?,?,45µM*
